The panel holds about 83,000 compounds, 20% with a hit somewhere; the sample as a whole holds those more often.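 Plates (96-well) were seeded with cells, treated with compound at one concentration, and incubated for 48 hours before percent growth was determined.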 Calls of active or inactive are those of the source. How the source made its calls: active means growth percent below 10; inactive means the rest.

The test system of this assay is NCI-H23 lung. As to the kind of experiment: NCI-60 one-dose screen, 48 h (100 = growth as untreated, 0 = no growth, -100 = all killed). To be noted: 10 µM unless noted.
As for `CS(=O)(=O)Nc1cc(-c2ccc3ncnc(Nc4ccc5c(cnn5Cc5ccc(F)cc5)c4)c3c2)cnc1Cl`, the growth is 43.8% (inactive).
Then `CCSc1nc2scc(C)c2c(=O)[nH]1`, with 95.1% (inactive).
As to `Fc1cccc(Oc2ccc(Nc3ncnc4ccc(OCCCN5CCOCC5)cc34)cc2Cl)c1`, the growth is 73.5% (inactive).
`O=C(Nc1cccc2ccccc12)NC1CC1`: the growth was 105% (inactive).
Then `Clc1ccc2c(NC3CCC(N4CCOCC4)CC3)ccnc2c1` (stereo not given), with 62.2% (inactive); and `Cc1cc(N2CCN(CCNc3ccnc4cc(Cl)ccc34)CC2)nc(N2CCOCC2)n1`, with 42.8% (inactive).
Turning to `c1cnc2c(-c3nc4ccc5[nH]ncc5c4c4c3CCCC4)c[nH]c2c1`, the growth is 22.4% (inactive).
As to `O=C(O)c1ccc(-n2cc(/C=N/Nc3ccccc3)c(-c3ccc(F)cc3F)n2)cc1`, the growth was 71.5% (inactive).
As to `C=C(CBr)[C@@H]1CC[C@]2(C(=O)O)CC[C@]3(C)[C@H](CC[C@@H]4[C@@]5(C)CCC(=O)C(C)(C)[C@@H]5CC[C@]43C)[C@@H]12`, the growth is 85.8% (inactive).
`O=C(CSC(=S)n1cnnc1)NC(=O)c1ccccc1`: the growth was 102% (inactive).
As to `CC(C)(C)CC(C)(C)NC(=O)Nc1ncccc1OCc1ccccc1`, the growth is 86.4% (inactive).
Then `Oc1ccc(Cl)cc1/C=N\NC(=S)N/N=C/c1cc(Cl)ccc1O`, with 50% (inactive); and `CCc1ncnc2c1ccn2C(C)c1ccc(OC)c(F)c1` (stereo not given), with 38.9% (inactive); and `C/C(=N\O)c1ccc(Cl)cc1`, with 110% (inactive).
As to `CN(C)CCNC(=O)c1cc2c3cc(Cl)ccc3[nH]c2c2ncccc12`, the growth was 32.5% (inactive).

These data come from PubChem BioAssay (NCI).
